# Results taken from PubChem BioAssay.
# Unmarked numbers belong to inactive results. No rule for the calls is given here.
# Target: Pantothenate synthetase (Mycobacterium tuberculosis (strain ATCC 25618 / H37Rv)) (UniProt P9WIL5)
# Assay: Coupled enzyme confirmation of inhibitors against recombinant Mtb PanC (AID 375);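 also: 0% = full reaction with vehicle and 100% = no enzyme background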
# Conditions: coupled enzyme assay; at 10 µM, hits give high values
# Pantothenate synthetase (Mycobacterium tuberculosis (strain ATCC 25618 / H37Rv)), sequence (P9WIL5 whole entry, looked up): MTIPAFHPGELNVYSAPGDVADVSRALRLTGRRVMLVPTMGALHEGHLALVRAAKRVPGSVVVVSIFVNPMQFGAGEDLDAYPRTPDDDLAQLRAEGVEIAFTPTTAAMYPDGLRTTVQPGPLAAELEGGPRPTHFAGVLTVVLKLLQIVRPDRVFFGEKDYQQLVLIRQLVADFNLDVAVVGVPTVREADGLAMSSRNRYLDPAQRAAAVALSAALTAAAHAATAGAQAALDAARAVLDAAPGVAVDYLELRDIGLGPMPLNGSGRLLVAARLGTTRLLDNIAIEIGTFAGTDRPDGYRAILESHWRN
row,Structure (SMILES),inhibition
1,O=C(O)C1CCCN1S(=O)(=O)c1ccc2ccccc2c1 (stereo not given),3%
2,COCCNC(=O)C(c1ccc(C)o1)N(Cc1ccc(F)cc1)C(=O)Cn1nnc2ccccc21 (stereo not given),8%
3,Nc1nnc(-c2cc3ccccc3oc2=O)s1,8%
4,COc1ccccc1-c1nnc2sc(-c3ccc(N(C)C)cc3)nn12,5%
5,CCCC(=O)Nc1ccc(C(=O)O)cc1NC(=O)CCC,0%
6,COc1ccccc1OCc1nc2ccccc2[nH]1,0%
7,O=C(Nc1ccc2[nH]c3c(c2c1)CCCC3)c1ccco1,0%
8,Cn1cccc1Cc1nnc(SCC(=O)Nc2ccc(F)cc2)n1-c1ccc(F)cc1,4%
9,Cc1ccc(-c2nnc(SCC(=O)N3CC(C)CC(C)C3)o2)cc1C (stereo not given),0%
10,C/C=C/Cn1c(Br)nc2c1c(=O)[nH]c(=O)n2C,0%
11,CCOC(=O)N1CCN(Cc2nc3c(c(=O)n(C)c(=O)n3C)n2Cc2ccc(F)cc2)CC1,2%
12,O=C(CSc1nnc(-c2ccco2)n1CC1CCCO1)NC1CCCC1 (stereo not given),0%
13,O=C(NC1CCCCC1)c1cc2nc(-c3ccco3)cc(C(F)(F)F)n2n1,0%
14,CNCCC(Oc1ccc(C(F)(F)F)cc1)c1ccccc1 (stereo not given),4%
15,Cc1ccc(C2c3sc(=O)[nH]c3SC3C(=O)NC(=O)C32)cc1 (stereo not given),0%
16,CC(C)=CC(=O)Nc1ccc(Br)cc1,0%
17,Cn1c(CN2CCOCC2)nc2cc(NC(=O)c3ccccc3Cl)ccc21,5%
18,Fc1cccc(Nc2cc(-n3cccn3)ncn2)c1,3%
19,Clc1ccc(-n2ncc3c(NCCCn4ccnc4)ncnc32)cc1,0%
20,O=S(=O)(Nc1ccccn1)c1ccc(Oc2ccccc2)cc1,1%

row,Structure (SMILES),inhibition
1,CC(=O)c1c(NCCc2ccccc2)cc(C)oc1=O,0%
2,CS(=O)(=O)N(CC(=O)NCCSCc1cccc(Cl)c1)c1ccc2c(c1)OCO2,1%
3,CCOC(=O)CNC(=O)Nc1ccccc1C(=O)OC,6%
4,C[N+](C)(C)CCCCCCCCCC[N+](C)(C)C,4%
5,Cn1c(Cc2csc(N)n2)nnc1SCC(=O)NC1CCCCC1,4%
6,O=C(CN1C(=O)COc2ccccc21)NCCCN1CCc2ccccc2C1,0%
7,CCOC(=O)C1CCCN(C(=O)c2cn(C)c(=O)c3cc(OC)c(OC)cc23)C1 (stereo not given),0%
8,O=C(CSc1nnc(-c2ccco2)c(-c2ccco2)n1)Nc1ccccc1,2%
9,O=C(O)CSc1ccc2ccccc2n1,5%
10,O=C(c1ccco1)N1CCN(C(=O)C2CCN(S(=O)(=O)c3cccc4nsnc34)CC2)CC1,10%
11,Cc1cc(NC(=O)CSc2nnc(COc3cccc(C)c3C)n2Cc2ccco2)no1,0%
12,CCc1nnc(NC(=O)OCc2ccccc2)s1,0%
13,Cc1cccc(NC(=O)COc2ccc(Br)cc2)n1,0%
14,CCCn1c(=O)[nH]c(=O)c2[nH]cnc21,0%
15,CCOC(=O)c1c(NC(=O)c2ccn(CC)n2)sc2c1CCCC2,3%
16,C[C@]12CC[C@@H]3c4ccc(O)cc4CC[C@H]3[C@@H]1CC[C@@H]2OC(=O)CCC(=O)O,8%
17,CC(=O)NCc1nc2ccccc2n1C(C)C,0%
18,Cn1c(SCc2nnc3n2CCCCC3)nc2ccccc21,0%
19,Cc1nnc(NC(=O)c2ccco2)s1,5%
20,CCN1CCN(C(CNC(=O)c2ccc3c(c2)OCO3)c2cccnc2)CC1 (stereo not given),0%
